These results are taken from PMC11062922 (Nature Chemical Biology, 2023).

Read-outs that look alike come from different tables or passages of the source.

Common to all, as to parameters: species or system human, MV4-11 + K-562 + COLO205 + SK-N-BE2 + OVCAR-8
The test system of one test is ACVR1. The settings on record: read-out: apparent Kd, n = 1.
The next test relates to CDK9. As to conditions: read-out: apparent Kd; compound concentrations:100 nM and 1000 nM (sheet 'Samples'); n = 1.
Another test concerns CSNK2A1;CSNK2A3. As to conditions: read-out: apparent Kd; compound concentrations:100 nM and 1000 nM (sheet 'Samples'); n = 1.
A further test deals with CSNK2A2. The settings on record: read-out: apparent Kd; compound concentrations:100 nM and 1000 nM (sheet 'Samples'); n = 1.
In another test the test system is ERBB3. The settings on record: read-out: apparent Kd; compound concentrations:100 nM and 1000 nM (sheet 'Samples'); n = 1.
For the next test, the system named is FLT3. The settings on record: read-out: apparent Kd, n = 1.
In a further test the test system is GSK3A. As to conditions: read-out: apparent Kd; compound concentrations:100 nM and 1000 nM (sheet 'Samples'); n = 1.
The test system of the next test is GSK3B. The settings on record: read-out: apparent Kd; compound concentrations:100 nM and 1000 nM (sheet 'Samples'); n = 1.
In a further test the test system is ICK. As to conditions: read-out: apparent Kd; compound concentrations:100 nM and 1000 nM (sheet 'Samples'); n = 1.
The subject of the next test is NLK. As to conditions: read-out: apparent Kd; compound concentrations:100 nM and 1000 nM (sheet 'Samples'); n = 1.
In the next test the test system is PIM2. As to conditions: read-out: apparent Kd; compound concentrations:100 nM and 1000 nM (sheet 'Samples'); n = 1.
The subject of another test is TAOK1. As to conditions: read-out: apparent Kd; compound concentrations:100 nM and 1000 nM (sheet 'Samples'); n = 1.
The subject of a further test is TNIK. As to conditions: read-out: apparent Kd, n = 1.
The subject of a further test is ATM. The settings on record: read-out: apparent Kd; compound concentrations: 100 nM and 1000 nM (sheet 'Samples'), CATDS: 0.20840274799776901; n = 1.
The test system of another test is CDC42BPG. As to conditions: read-out: apparent Kd; compound concentrations: 100 nM and 1000 nM (sheet 'Samples'), CATDS: 7.2395541627420706E-2; n = 1.
The next test has as its system CLK1. The settings on record: read-out: apparent Kd; compound concentrations: 100 nM and 1000 nM (sheet 'Samples'), CATDS: 0.111342996670081; n = 1.
In another test the test system is CLK2. As to conditions: read-out: apparent Kd; compound concentrations: 100 nM and 1000 nM (sheet 'Samples'), CATDS: 0.14537230764377601; n = 1.
The next test deals with CLK4. As to conditions: read-out: apparent Kd; compound concentrations: 100 nM and 1000 nM (sheet 'Samples'), CATDS: 9.3990878908875697E-2; n = 1.
In another test the test system is DDX3X;DDX3Y. The settings on record: read-out: apparent Kd; compound concentrations: 100 nM and 1000 nM (sheet 'Samples'), CATDS: 7.1763596621612302E-2; n = 1.
Another test relates to RIPK3. The settings on record: read-out: apparent Kd; compound concentrations: 100 nM and 1000 nM (sheet 'Samples'), CATDS: 7.33471794094432E-2; n = 1.
The next test relates to TGFBR2. As to conditions: read-out: apparent Kd, n = 1.
A further test concerns ACVR1B. The settings on record: read-out: apparent Kd; compound concentrations:100 nM and 1000 nM (sheet 'Samples'); n = 1.
A further test deals with DAPK3. As to conditions: read-out: apparent Kd; compound concentrations:100 nM and 1000 nM (sheet 'Samples'); n = 1.
For a further test, the system named is PIK3CG. As to conditions: read-out: apparent Kd; compound concentrations:100 nM and 1000 nM (sheet 'Samples'); n = 1.
In the next test the test system is PKN3. The settings on record: read-out: apparent Kd; compound concentrations:100 nM and 1000 nM (sheet 'Samples'); n = 1.
For a further test, the system named is PRKD2. As to conditions: read-out: apparent Kd, n = 1.
The subject of another test is PRKD3. The settings on record: read-out: apparent Kd, n = 1.
In a further test the test system is ACVR2B. As to conditions: read-out: apparent Kd; compound concentrations: 100 nM and 1000 nM (sheet 'Samples'), CATDS: 0.26489055890019297; n = 1.
For a further test, the system named is FLT4. The settings on record: read-out: apparent Kd; compound concentrations: 100 nM and 1000 nM (sheet 'Samples'), CATDS: 0.63854178875025103; n = 1.
In another test the test system is PDGFRB. As to conditions: read-out: apparent Kd; compound concentrations: 100 nM and 1000 nM (sheet 'Samples'), CATDS: 0.185767501667575; n = 1.
A further test has as its system ADCK1. As to conditions: read-out: apparent Kd; compound concentrations: 100 nM and 1000 nM (sheet 'Samples'), CATDS: 4.4524563972159897E-2; n = 1.
For another test, the system named is ADK. As to conditions: read-out: apparent Kd; compound concentrations: 100 nM and 1000 nM (sheet 'Samples'), CATDS: 4.5787667935106503E-2; n = 1.
The subject of the next test is CDK4. As to conditions: read-out: apparent Kd; compound concentrations: 100 nM and 1000 nM (sheet 'Samples'), CATDS: 4.6312693671670499E-2; n = 1.
The next test deals with CSNK1D. As to conditions: read-out: apparent Kd; compound concentrations: 100 nM and 1000 nM (sheet 'Samples'), CATDS: 7.6669822847603902E-2; n = 1.
The test system of another test is CSNK1E. The settings on record: read-out: apparent Kd; compound concentrations: 100 nM and 1000 nM (sheet 'Samples'), CATDS: 6.5483605156218705E-2; n = 1.
Another test deals with MAP4K5. As to conditions: read-out: apparent Kd; compound concentrations: 100 nM and 1000 nM (sheet 'Samples'), CATDS: 6.0957264613737197E-2; n = 1.
In a further test the test system is PRKACA. As to conditions: read-out: apparent Kd; compound concentrations: 100 nM and 1000 nM (sheet 'Samples'), CATDS: 6.9210809350161107E-2; n = 1.
Another test concerns PRKACB. The settings on record: read-out: apparent Kd; compound concentrations: 100 nM and 1000 nM (sheet 'Samples'), CATDS: 6.0886440238293899E-2; n = 1.
A further test has as its system PRKCD. As to conditions: read-out: apparent Kd; compound concentrations: 100 nM and 1000 nM (sheet 'Samples'), CATDS: 6.5587395591723996E-2; n = 1.
A further test relates to PRKCQ. As to conditions: read-out: apparent Kd; compound concentrations: 100 nM and 1000 nM (sheet 'Samples'), CATDS: 0.20872331441348899; n = 1.
Another test has as its system RPS6KB1. As to conditions: read-out: apparent Kd; compound concentrations: 100 nM and 1000 nM (sheet 'Samples'), CATDS: 6.31408503509263E-2; n = 1.
Setting [1] is: compound concentrations:100 nM and 1000 nM (sheet 'Samples').

In the case of `O=C(Nc1n[nH]c2nc(-c3ccc(O)cc3)ccc12)C1CC1` [SB-710363], the potency estimated from few doses was 1210 nM in the test on ACVR1 (setting [1]); 2300 nM in the test with CDK9; 2320 nM in the test with CSNK2A1;CSNK2A3; 1270 nM in the test with CSNK2A2; 1710 nM in the test on ERBB3; 1530 nM with FLT3 (setting [1]). Moreover, the potency estimated from few doses in the test on GSK3A was 61.7 nM; in the test with GSK3B, 147 nM; in the test on ICK, 1130 nM; in the test with NLK, 1440 nM; in the test with PIM2, 1330 nM; with TAOK1, 1130 nM. Besides, in the test with TNIK (setting [1]), the potency estimated from few doses was 1630 nM.
As to `CCS(=O)(=O)c1ccc(OC)c(Nc2ncc(-c3cccc(C(C)=O)c3)o2)c1` [GW621431X], the potency estimated from few doses with ACVR1 (compound concentrations: 100 nM and 1000 nM (sheet 'Samples'), CATDS: 9.7395071504851799E-2) was 882 nM; with ATM, 232 nM; in the test on CDC42BPG, 2020 nM; with CLK1, 661 nM; in the test with CLK2 it was 405 nM; with CLK4, 958 nM. Besides, the potency estimated from few doses in the test on DDX3X;DDX3Y was 2090 nM; with FLT3 (compound concentrations: 100 nM and 1000 nM (sheet 'Samples'), CATDS: 0.113809183908987), 633 nM; in the test on RIPK3 it was 1930 nM; with TGFBR2 (compound concentrations: 100 nM and 1000 nM (sheet 'Samples'), CATDS: 0.12096887154144) it was 562 nM.
Take `Cc1csc(-c2nc(Nc3ccncc3)c3ccccc3n2)n1` [GW869640X]: the potency estimated from few doses with ACVR1B is 17.6 nM; in the test with DAPK3, 1290 nM; in the test with PIK3CG it was 1460 nM; in the test on PKN3, 939 nM; in the test on PRKD2 (setting [1]), 191 nM; in the test on PRKD3 (setting [1]), 504 nM. Moreover, the potency estimated from few doses in the test with TGFBR2 (setting [1]) is 750 nM.
Take `CC(=O)Nc1ccc(COc2ccc(Nc3ccnc4cc(-c5ccccn5)ccc34)cc2)cc1.Cl` [GW440148A]: the potency estimated from few doses in the test with ACVR2B was 482 nM; in the test with FLT3 (compound concentrations: 100 nM and 1000 nM (sheet 'Samples'), CATDS: 0.189547770315381) it was 1250 nM; in the test on FLT4, 88.5 nM; with PDGFRB it was 1340 nM.
For the compound `Cc1n[nH]c2ccc(-c3cc(OC[C@@H](N)Cc4c[nH]c5ccccc45)cnc3-c3ccoc3)cc12.Cc1n[nH]c2ccc(-c3cc(OC[C@@H](N)Cc4c[nH]c5ccccc45)cnc3-c3ccoc3)cc12.O=C(O)C(F)(F)F.O=C(O)C(F)(F)F.O=C(O)C(F)(F)F` [GSK562689A], the potency estimated from few doses in the test with ADCK1 is 2150 nM; in the test with ADK, 1830 nM; in the test on CDK4, 1720 nM; with CSNK1D it was 302 nM; in the test on CSNK1E, 464 nM; in the test on MAP4K5, 577 nM. Besides, the potency estimated from few doses in the test on PRKACA was 396 nM; in the test on PRKACB it was 579 nM; with PRKCD it was 462 nM; in the test on PRKCQ it was 41.7 nM; in the test with PRKD2 (compound concentrations: 100 nM and 1000 nM (sheet 'Samples'), CATDS: 0.17196563894613301), 57.2 nM; in the test with PRKD3 (compound concentrations: 100 nM and 1000 nM (sheet 'Samples'), CATDS: 0.24703755989756301), 32.3 nM. The potency estimated from few doses was 518 nM in the test with RPS6KB1; 123 nM with TNIK (compound concentrations: 100 nM and 1000 nM (sheet 'Samples'), CATDS: 0.113919393065207).
